From the supplement of paper PMC9694430

How the values were obtained:
Assay in all cases: thermal shift delta Tm vs DMSO control; higher = stronger stabilization (binding)
Conditions in all cases: 12.5 µM; protein concentration 2 µM
[1] = system: LOC_OS04G57630-cb004
How it was run: (§1)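 Purified, E. coli-expressed rice kinase domain constructs were tested by differential scanning fluorimetry in 96-well plates: 19.5 μl of 2 μM kinase in 100 mM potassium phosphate pH 7.5, 150 mM NaCl, 10% glycerol, 5 × SYPRO Orange, plus compound in DMSO. Fluorescence was read from 25°C to 95°C at 0.05°C/s. Melting temperatures came from Boltzmann fits, and the shift is the triplicate mean relative to protein with DMSO alone.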

[2] = system: LOC_OS05G07850-cb002
How it was run: as §1

[3] = system: LOC_OS05G16824-cb004
How it was run: as §1

[4] = system: LOC_OS05G28520-cb001
How it was run: as §1

[5] = system: LOC_OS05G30820-cb001
How it was run: as §1

[6] = system: LOC_OS05G43570-cb004
How it was run: as §1

[7] = system: LOC_OS06G16330-cb003
How it was run: as §1

[8] = system: T1, LOC_OS06G22820-cb001
T1 sequence (whole entry): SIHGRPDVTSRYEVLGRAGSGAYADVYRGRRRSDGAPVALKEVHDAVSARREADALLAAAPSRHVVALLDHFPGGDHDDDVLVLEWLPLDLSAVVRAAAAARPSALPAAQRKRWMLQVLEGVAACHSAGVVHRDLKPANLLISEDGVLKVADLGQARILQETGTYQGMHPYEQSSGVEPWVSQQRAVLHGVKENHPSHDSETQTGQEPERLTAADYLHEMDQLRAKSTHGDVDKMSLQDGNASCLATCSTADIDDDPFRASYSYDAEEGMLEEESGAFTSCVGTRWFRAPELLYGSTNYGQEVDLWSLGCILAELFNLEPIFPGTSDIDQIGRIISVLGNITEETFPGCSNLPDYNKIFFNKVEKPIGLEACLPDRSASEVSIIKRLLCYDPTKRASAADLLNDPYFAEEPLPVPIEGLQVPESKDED
How it was run: as §1

[9] = system: LOC_OS07G06570-cb004
How it was run: as §1

[10] = system: LOC_OS07G07230-cb001
How it was run: as §1

LOC_OS06G16330-cb003, sequence (as listed by the source): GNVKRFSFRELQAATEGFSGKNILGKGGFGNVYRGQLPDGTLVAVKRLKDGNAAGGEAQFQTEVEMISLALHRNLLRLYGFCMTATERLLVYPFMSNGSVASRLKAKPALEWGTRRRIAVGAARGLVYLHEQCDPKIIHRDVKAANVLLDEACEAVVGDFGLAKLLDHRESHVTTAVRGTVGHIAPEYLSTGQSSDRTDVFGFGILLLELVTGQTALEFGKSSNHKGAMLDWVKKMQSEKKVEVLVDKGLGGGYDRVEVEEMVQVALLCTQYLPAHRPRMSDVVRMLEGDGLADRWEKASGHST

| Structure (SMILES) | thermal shift delta Tm [1] [°C] | thermal shift delta Tm [2] [°C] | thermal shift delta Tm [3] [°C] | thermal shift delta Tm [4] [°C] | thermal shift delta Tm [5] [°C] | thermal shift delta Tm [6] [°C] | thermal shift delta Tm [7] [°C] | thermal shift delta Tm [8] [°C] | thermal shift delta Tm [9] [°C] | thermal shift delta Tm [10] [°C] |
| --- | --- | --- | --- | --- | --- | --- | --- | --- | --- | --- |
| CC(=O)Nc1cccc(-n2c(=O)n(C3CC3)c(=O)c3c(Nc4ccc(I)cc4F)n(C)c(=O)c(C)c32)c1 | 0.23 | 0.88 | -0.98 | 0.48 | 0.42 | 0.15 | -0.52 | 0.44 | 0.26 | -0.16 |
| C=CC(=O)Nc1cccc(Oc2nc(Nc3ccc(N4CCN(C)CC4)cc3OC)ncc2Cl)c1 | -0.7 | 8.75 | -3.25 | 0.26 | 0.41 | 0.58 | -0.17 | 0.37 | 0.31 | 0.24 |
| Oc1cc(CNC(=S)/C=C/c2cc(O)c(O)c(Br)c2)cc(O)c1O | 0.49 | -1.85 | -0.73 | 0.47 | 0.99 | 1.46 | 0.61 | 2.08 | 3.05 | 0.45 |
| CC(C)NC(=O)C1CCC(n2c(NC(=O)c3ccc(F)cc3)nc3ccc(CN4CCC(C(C)(C)O)CC4)cc32)CC1 (stereo not given) [Belizatinib (TSR-011)] | 6.67 | 8.98 | 13 | 4.12 | 0.47 | 0.09 | 4.55 | 0.48 | 1.37 | 0.49 |
| O=C(Nc1nc2cccc(-c3ccc(CN4CCS(=O)(=O)CC4)cc3)n2n1)C1CC1 [Filgotinib (GLPG0634)] | 0 | 4.98 | 1.83 | 0.76 | 0.46 | 0.12 | 5.12 | 0.31 | 0.9 | 0.58 |
| CNC(=O)c1cc(Oc2ccc(NC(=O)Nc3cc(C(C)(C)C)nn3-c3ccc4ncccc4c3)c(F)c2)ccn1 [Rebastinib (DCC-2036)] | 10.4 | 14.3 | 0.76 | 0.81 | 1.05 | 0.62 | 10 | 0.59 | 0.44 | -0.15 |
| CCOc1cc(C(=O)N2CCC(N3CCN(C)CC3)CC2)ccc1Nc1ncc2c(n1)N(C1CCCC1)c1ccccc1C(=O)N2C | -0.22 | 1.11 | 0.71 | 0.22 | 0.32 | 0.17 | 0.04 | 0.34 | 0.95 | -0.25 |
| COc1ccc2[nH]cc(/C=C3\C(=O)Nc4ccc(NC(=O)CCN5CCCCC5)cc43)c2c1 | 0.69 | 8.06 | 4.33 | 0.72 | 0.68 | 0.6 | 2.98 | 0.74 | 1.1 | 0.33 |
| O=C(Cc1ccc(-c2ccc(OCCN3CCOCC3)cc2)cn1)NCc1ccccc1 | 0.12 | 0.35 | -2.04 | 0.32 | 0.37 | 0.34 | -0.02 | 0.6 | 0.25 | -0.12 |
| CC(C)Nc1cc(-c2c[nH]c(C(=O)N[C@H](CO)c3cccc(Cl)c3)c2)c(Cl)cn1 | -0.02 | 2.27 | -2.75 | 0.6 | 0.63 | 0.49 | 0.62 | 0.65 | 1.26 | -0.16 |
| CCc1cccc(CC)c1NC(=O)N1Cc2[nH]nc(NC(=O)c3ccc(N4CCN(C)CC4)cc3)c2C1 | 0.89 | 5.74 | 1.16 | 0.11 | 0.78 | 0.47 | 2.93 | 1.47 | 1.26 | 0.12 |
